Calls of active or inactive are those of the source. The calls were made as follows: active = hit-call score of the fitted dose curve at least 0.9, where 1 is the maximum; inactive = score below 0.9.
Assays:
[1] = read-out: TIMP metallopeptidase inhibitor 2 (TIMP2), TIMP2 (gene 7077); assay: BSK_KF3CT_TIMP2: BioMAP Diversity Plus: KF3CT Assay for TIMP metallopeptidase inhibitor 2 (TIMP2) Biomarker Activity (AID 2283071); conditions: primary human keratinocytes with fibroblasts; actives raise or lower the signal
Procedure, shortened: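 Chemicals were dosed onto human skin primary co-cultures of keratinocytes and foreskin fibroblasts, and TIMP-2 was measured by ELISA after 24 hours. Activity in either direction was fitted relative to DMSO.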

[2] = read-out: C-C motif chemokine 2 (Homo sapiens) (UniProt P13500); assay: BSK_KF3CT_MCP1: BioMAP Diversity Plus: KF3CT Assay for Monocyte Chemoattractant Protein 1 (MCP1/CCL2) Biomarker Activity (AID 2283073); conditions: primary human keratinocytes with fibroblasts; actives raise or lower the signal
Procedure, shortened: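 Human keratinocyte–foreskin fibroblast co-culture; MCP-1 measured by ELISA 24 h after dosing. Bidirectional fit vs DMSO; cytotoxicity tracked by SRB total protein in parallel cultures.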

[3] = read-out: Matrix Metallopeptidase 9 (MMP9), MMP9 (gene 4318); assay: BSK_KF3CT_MMP9: BioMAP Diversity Plus: KF3CT Assay for Matrix Metallopeptidase 9 (MMP9) Biomarker Activity (AID 2283074); conditions: primary human keratinocytes with fibroblasts; actives raise or lower the signal
Procedure, shortened: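 Values come from bidirectional fitting relative to DMSO of MMP-9 levels, which were measured by ELISA. Measurements were taken 24 h after chemical dosing of a keratinocyte and foreskin fibroblast co-culture.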

[4] = read-out: urokinase plasminogen activator (uPA), PLAU (gene 5328); assay: BSK_KF3CT_uPA: BioMAP Diversity Plus: KF3CT Assay for urokinase plasminogen activator (uPA) Biomarker Activity (AID 2283075); conditions: primary human keratinocytes with fibroblasts; actives raise or lower the signal
Procedure, shortened: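 Values derive from bidirectional fitting against DMSO controls. Keratinocyte/foreskin fibroblast co-cultures received chemical; 24 h later uPA was detected by ELISA, with SRB total-protein staining in parallel wells for overt cytotoxicity.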

CD40, CD40 (gene 958) [5] = assay: BSK_LPS_CD40: BioMAP Diversity Plus: LPS Assay for CD40 Biomarker Activity (AID 2283076); conditions: primary human HUVEC with PBMC; actives raise or lower the signal
Procedure, shortened: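 HUVEC plus PBMC co-culture stimulated with LPS; CD40 quantified by ELISA 24 h after compound dosing. Fitting was bidirectional relative to DMSO. SRB staining of parallel cultures flagged overt cytotoxicity.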

[6] = read-out: E-selectin (Homo sapiens) (UniProt P16581); assay: BSK_LPS_Eselectin: BioMAP Diversity Plus: LPS Assay for Eselectin Biomarker Activity (AID 2283077); conditions: primary human HUVEC with PBMC; actives raise or lower the signal
Procedure, shortened: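 Human umbilical vein endothelial cells co-cultured with PBMC under LPS stimulation; cell-surface E-selectin measured by ELISA 24 h after dosing. Change in either direction versus DMSO, with SRB total-protein staining in parallel cultures for cytotoxicity.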

[7] = read-out: Interleukin-8 (IL8), CXCL8 (gene 3576); assay: BSK_LPS_IL8: BioMAP Diversity Plus: LPS Assay for Interleukin-8 (IL8) Biomarker Activity (AID 2283078); conditions: primary human HUVEC with PBMC; actives raise or lower the signal
Procedure, shortened: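 Human umbilical vein endothelial cells co-cultured with PBMC, LPS-stimulated, exposed to compound for 24 h. IL-8 quantified by ELISA; fitted in both directions against DMSO, with SRB total-protein staining of parallel cultures for cytotoxicity.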

[8] = BSK_LPS_SRB: Viability Assessment in the BioMAP Diversity Plus: LPS Assay (AID 2283079); conditions: primary human HUVEC with PBMC;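 also: total protein by sulforhodamine B absorbance as a cytotoxicity measure; measured one day after compound addition; fitted in both directions against DMSO so loss or gain of signal counts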
Procedure, shortened: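 Co-culture of human umbilical vein endothelial cells and PBMC, read 24 h after dosing. Total protein by 0.1% SRB staining after 10% TCA fixation, absorbance at 560 nm; bidirectional fit against DMSO.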

[9] = read-out: Interleukin-1 alpha (IL1a), IL1A (gene 3552); assay: BSK_LPS_IL1a: BioMAP Diversity Plus: LPS Assay for Interleukin-1 alpha (IL1a) Biomarker Activity (AID 2283080); conditions: primary human HUVEC with PBMC; actives raise or lower the signal
Procedure, shortened: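 Human umbilical vein endothelial cells co-cultured with PBMC and stimulated with LPS; IL-1a measured by ELISA 24 h after dosing. Bidirectional fitting against DMSO; cytotoxicity checked by SRB staining in parallel cultures.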

[10] = read-out: Monocyte Chemoattractant Protein-1 (MCP1), CCL2 (gene 6347); assay: BSK_LPS_MCP1: BioMAP Diversity Plus: LPS Assay for Monocyte Chemoattractant Protein-1 (MCP1) Biomarker Activity (AID 2283081); conditions: primary human HUVEC with PBMC; actives raise or lower the signal
Procedure, shortened: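 Human umbilical vein endothelial cells co-cultured with PBMC, LPS-stimulated; secreted MCP-1 measured by ELISA 24 h after compound addition. Bidirectional curve fitting against DMSO baseline; SRB total-protein staining in parallel cultures for cytotoxicity.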

[11] = BSK_LPS_PGE2: BioMAP Diversity Plus: LPS Assay for Prostaglandin E2 (PGE2) Biomarker Activity (AID 2283082); conditions: primary human HUVEC with PBMC; actives raise or lower the signal
Procedure, shortened: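 Compounds were added to the LPS co-culture of endothelium and PBMC, and PGE2 was measured by ELISA after 24 h. Responses in either direction were fitted with DMSO as baseline.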

[12] = read-out: Macrophage colony-stimulating factor (MCSF), CSF1 (gene 1435); assay: BSK_LPS_MCSF: BioMAP Diversity Plus: LPS Assay for Macrophage colony-stimulating factor (MCSF) Biomarker Activity (AID 2283083); conditions: primary human HUVEC with PBMC; actives raise or lower the signal
Procedure, shortened: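 HUVEC–PBMC co-culture, M-CSF measured by ELISA 24 h after chemical dosing. Fitted in both directions relative to DMSO as negative control; overt cytotoxicity assessed by SRB total-protein staining in parallel cultures.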

[13] = read-out: Tumor necrosis factor (Homo sapiens) (UniProt P01375); assay: BSK_LPS_TNFa: BioMAP Diversity Plus: LPS Assay for Tumour Necrosis Factor alpha (TNFa) Biomarker Activity (AID 2283085); conditions: primary human HUVEC with PBMC; actives raise or lower the signal
Procedure, shortened: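 Cells (umbilical vein endothelium plus peripheral blood mononuclear cells) were dosed with chemical, incubated 24 h, then TNFa was quantified by ELISA; values derive from bidirectional fitting with DMSO as baseline.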

[14] = read-out: Vascular cell adhesion molecule 1 (VCAM1), VCAM1 (gene 7412); assay: BSK_LPS_VCAM1: BioMAP Diversity Plus: LPS Assay for Vascular cell adhesion molecule 1 (VCAM1) Biomarker Activity (AID 2283086); conditions: primary human HUVEC with PBMC; actives raise or lower the signal
Procedure, shortened: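 Cells are dosed in an LPS-stimulated endothelial/mononuclear co-culture and, after 24 h, VCAM-1 is quantified by ELISA. Activity in either direction is fitted relative to the DMSO negative control.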

CD38, CD38 (gene 952) = assay: BSK_SAg_CD38: BioMAP Diversity Plus: SAg Assay for CD38 Biomarker Activity (AID 2283087); conditions: primary human HUVEC with PBMC; actives raise or lower the signal
Procedure, shortened: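 CD38 quantified by ELISA (fluorescence) in a superantigen-activated endothelial cell–PBMC co-culture at 24 h post-dose. Activity fitted in both directions relative to DMSO; parallel SRB and Alamar Blue cytotoxicity read-outs.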

CD40, CD40 (gene 958) [15] = assay: BSK_SAg_CD40: BioMAP Diversity Plus: SAg Assay for CD40 Biomarker Activity (AID 2283088); conditions: primary human HUVEC with PBMC; actives raise or lower the signal
Procedure, shortened: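 HUVEC plus PBMC co-culture, superantigen-activated, with CD40 read by ELISA 24 h after dosing. Curves fitted in both directions against DMSO. Overt cytotoxicity checked by parallel SRB total-protein staining.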

CD69, CD69 (gene 969) = assay: BSK_SAg_CD69: BioMAP Diversity Plus: SAg Assay for CD69 Biomarker Activity (AID 2283089); conditions: primary human HUVEC with PBMC; actives raise or lower the signal
Procedure, shortened: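 ELISA, fluorescence read-out: CD69 on human umbilical vein endothelial cell + PBMC co-culture, 24 h post-dosing. Gain or loss of signal fitted bidirectionally against DMSO baseline.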

[16] = read-out: Monocyte Chemoattractant Protein-1 (MCP1), CCL2 (gene 6347); assay: BSK_SAg_MCP1: BioMAP Diversity Plus: SAg Assay for Monocyte Chemoattractant Protein-1 (MCP1) Biomarker Activity (AID 2283090); conditions: primary human HUVEC with PBMC; actives raise or lower the signal
Procedure, shortened: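 Values derive from bidirectional fitting of ELISA-measured MCP1 against DMSO controls. Readings were taken 24 h after dosing human vascular endothelial cells co-cultured with peripheral blood mononuclear cells under superantigen stimulation.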

[17] = read-out: Tissue Factor, F3 (gene 2152); assay: BSK_LPS_TissueFactor: BioMAP Diversity Plus: LPS Assay for Tissue Factor Biomarker Activity (AID 2283084); conditions: primary human HUVEC with PBMC; actives raise or lower the signal
Procedure, shortened: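 Human umbilical vein endothelial cells co-cultured with PBMC were dosed with compound. Cell-surface CD142 was measured by ELISA 24 h later. Activity was fitted bidirectionally against DMSO, with SRB total-protein staining in parallel cultures for cytotoxicity.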

Measured: outcome

Chain of E-selectin (Homo sapiens) (P16581 whole entry, looked up): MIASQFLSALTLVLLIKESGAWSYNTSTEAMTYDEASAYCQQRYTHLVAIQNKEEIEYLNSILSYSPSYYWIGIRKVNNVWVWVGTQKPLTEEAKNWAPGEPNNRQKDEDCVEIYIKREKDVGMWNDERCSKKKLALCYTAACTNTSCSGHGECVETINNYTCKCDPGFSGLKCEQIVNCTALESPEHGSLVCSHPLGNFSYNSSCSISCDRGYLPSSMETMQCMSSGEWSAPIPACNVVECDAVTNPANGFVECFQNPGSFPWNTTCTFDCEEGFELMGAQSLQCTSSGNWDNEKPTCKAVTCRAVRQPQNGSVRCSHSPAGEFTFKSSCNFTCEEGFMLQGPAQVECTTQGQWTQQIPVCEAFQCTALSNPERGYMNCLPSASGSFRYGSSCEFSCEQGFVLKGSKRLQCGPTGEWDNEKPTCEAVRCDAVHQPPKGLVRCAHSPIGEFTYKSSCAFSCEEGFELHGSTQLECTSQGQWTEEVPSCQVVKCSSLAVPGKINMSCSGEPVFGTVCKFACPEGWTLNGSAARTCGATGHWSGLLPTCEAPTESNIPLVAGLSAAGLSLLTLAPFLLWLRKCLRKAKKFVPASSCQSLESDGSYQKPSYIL
Chain of Tumor necrosis factor (Homo sapiens) (P01375 whole entry, looked up): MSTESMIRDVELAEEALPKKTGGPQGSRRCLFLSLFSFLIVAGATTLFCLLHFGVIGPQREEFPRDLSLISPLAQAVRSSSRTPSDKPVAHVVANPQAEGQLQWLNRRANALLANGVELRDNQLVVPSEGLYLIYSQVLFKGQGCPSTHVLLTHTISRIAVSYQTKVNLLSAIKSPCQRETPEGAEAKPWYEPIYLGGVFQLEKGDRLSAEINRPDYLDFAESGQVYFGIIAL

O=C(O)C=CC(F)(C(F)(F)F)C(F)(F)F
not listed: [17]
inactive: all other assays above

OCC(F)(F)OC(F)(F)C(F)(F)OC(F)(F)CO
not listed: [11] | [12] | [17]
inactive: all other assays above

CC(O)C(F)(F)C(F)(F)F (configuration not stated)
not listed: [10] | [11] | [17]
inactive: all other assays above

O=C(O)C(F)(F)C(F)(F)C(=O)O
not listed: [10] | [14]
inactive: all other assays above
